Key:
Format in all cases: functional
[1] = system: Plasmodium falciparum; experiment: GSK_TCMDC: Inhibition of Plasmodium falciparum 3D7 in whole red blood cells, using parasite LDH activity as an index of growth. Test compounds present at 2uM
[2] = system: Plasmodium falciparum; experiment: GSK_TCMDC: Inhibition of Plasmodium falciparum Dd2 in whole red blood cells, using parasite LDH activity as an index of growth. Test compounds present at 2uM
[3] = system: HepG2; experiment: GSK_TCMDC: Percent inhibition of human HepG2 cell line. Test compounds present at 10uM.

| SMILES | Inhibition [1] [%] | Inhibition [2] [%] | Inhibition [3] [%] |
| --- | --- | --- | --- |
| O=C(Nc1ccc(CN2CCOCC2)cc1)c1ccc(-c2ccc(Br)cc2)o1 | 92 | 0 | 3 |
| O=C(c1cc(-c2ccccc2O)on1)N1CCN(C(c2ccccc2)c2ccccc2)CC1 | 97 | 88 | 12 |
| COc1ccc2ccccc2c1CCCCN1CCN(CC(c2ccc(F)cc2)N2CCN(C(C)C)CC2)CC1.Cl (stereo not given) | 100 | 83 | 92 |
| COc1ccc2[nH]c(C)cc(=NN=Cc3cccc(Cl)c3)c2c1 | 100 | 100 | 13 |
| CCOC(=O)c1ccc(NC(=O)Nc2ccc(-c3ccc(-c4nc5ccccc5[nH]4)cc3)cc2)cc1 | 100 | 100 | 49 |
| Cc1cc(N)ncc1-c1ccc(NC(=O)Nc2cc(C(F)(F)F)ccc2F)cc1.O=C(O)C(F)(F)F | 100 | 23 | 15 |
| COc1cc(CNC[C@@H](O)[C@H](Cc2ccccc2)NC(=O)c2cc(C3CCCC3)cc(N3CCCS3(=O)=O)c2)cc(OC)c1.Cl | 95 | 94 | 31 |
| CC(C)Nc1cc(C(=O)N[C@@H](Cc2ccccc2)[C@H](O)CNC2CCCCC2)cc(N2CCCCS2(=O)=O)c1.O=CO | 98 | 98 | 9 |
| O=C(Cc1ccsc1)NCC(c1ccccc1Cl)c1c[nH]c2ccccc12 (stereo not given) | 86 | 71 | 0 |
| O=C(/C=C/c1ccc(Cl)c(Cl)c1)NCCCCCN1CCCN(C(=O)Nc2cccc(Cl)c2)CC1 | 100 | 2 | 11 |
